Measured values reported in PubChem BioAssay (NCATS).
Inconclusive results are not listed. Entries that show only a call come without a potency. The source made the active and inactive calls. The call rests on the fitted dose curve; in most records, active means well fitted curve in the direction sought with a large enough effect; inconclusive means small, poorly fitted or top-dose-only effect, or another doubt; inactive means no such curve, though single readings can be large; an effect the other way counts as inactive or inconclusive.

Experiments:
[1] = qHTS of pediatric cancer cell lines to identify multiple opportunities for drug repurposing: Confirmatory screen for Saos-2 cells (AID 1347127); settings: Saos-2 osteosarcoma cell viability; series mostly up to 45.9 µM; further: nearly all actives have a fitted effect of over 60% in size; further: potency means the concentration at half of the fitted maximal effect
Outline: (§1)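 Cells (500-1,000/well) in growth media were settled 5 h at 37 degrees C, then given compounds for 48 h. Viability was read as CellTiter-Glo luminescence. Primary runs used MIPE at 11 points (0.78 nM-46 µM) and NPC at 8 points (0.59 nM-46 µM); follow-ups used 11 points.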

[2] = qHTS of pediatric cancer cell lines to identify multiple opportunities for drug repurposing: Confirmatory screen for OHS-50 cells (AID 1347128); settings: OHS-50 osteosarcoma cells viability; series mostly up to 45.9 µM;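 further: compound exposure lasted 48 h at 37 degrees C; nearly all actives have a fitted effect of over 55% in size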; further: potency means the concentration at half of the fitted maximal effect
Outline: as §1

[3] = test system: Zika virus NS2B-NS3 protease; experiment: Primary screen GU AMC qHTS for Zika virus inhibitors (AID 1347154); settings: Zika NS2B-NS3 unlinked protease, AMC fluorogenic substrate; series mostly up to 54.1 µM; further: nearly all actives have a fitted effect of over 70% in size
Outline: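 Unlinked Zika NS2B hydrophilic domain/NS3 protease domain noncovalent complex (25 nM final) in 10 mM Tris-HCl pH 8.0, 0.01% Tween 20, with AMC peptide substrate. Fluorescence (ex 340, em 450 nm) change over 15 min, room temperature; percent inhibition fitted to 4-parameter Hill equation.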

[4] = qHTS of pediatric cancer cell lines to identify multiple opportunities for drug repurposing: Confirmatory screen for SK-N-SH cells (AID 1347129); settings: SK-N-SH neuroblastoma cell viability; series mostly up to 46.1 µM;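 further: cells exposed to compound for 48 h before viability read; nearly all actives have a fitted effect of over 60% in size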; further: potency means the concentration at half of the fitted maximal effect
Outline: as §1

[5] = test system: Zika virus NS2B-NS3 protease (unlinked complex); experiment: Primary screen GU Rhodamine qHTS for Zika virus inhibitors: Unlinked NS2B-NS3 protease assay (AID 1347159); settings: Recombinant ZIKV NS2B-NS3 protease, Rhodamine110 substrate fluorescence; series mostly up to 107 µM; further: nearly all actives have a fitted effect of over 60% in size
Outline: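 Enzyme 25 nM in Tris-HCl pH 8.0 + 0.01% Tween 20; compounds up to 114 microM, 15 min RT dark; + Rhod110 substrate 1.5 microM; read t0 and 15 min; delta fluorescence → % inhibition → 4-parameter Hill fit.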

[6] = test system: Zika virus NS2B-NS3 protease (linked construct); experiment: Primary screen NINDS Rhodamine qHTS for Zika virus inhibitors (AID 1347160); settings: purified NS2B-NS3 protease, Rhodamine110 substrate fluorescence; series mostly up to 57.1 µM; further: nearly all actives have a fitted effect of over 55% in size
Outline: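 Enzyme (25 nM, linked NS2B-NS3) was preincubated 15 min with compound in 10 mM Tris-HCl pH 8.0, 0.01% Tween 20. Rhodamine110 substrate (1.5 microM) was then added and fluorescence read at start and after 15 min.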

[7] = test system: Zika virus NS2B-NS3 protease (unlinked); experiment: Optimization of GU AMC qHTS for Zika virus inhibitors: Unlinked NS2B-NS3 protease assay (AID 1347151); settings: recombinant ZIKV NS2B-NS3 protease, fluorogenic AMC substrate; series mostly up to 52.5 µM; further: nearly all actives have a fitted effect of over 80% in size
Outline: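 Fluorescence read-out (340 nm ex / 450 nm em) of AMC peptide cleavage, taken immediately and after 15 min at room temperature (~20% conversion). Enzyme was the unlinked NS2B–NS3 complex at 25 nM in Tris pH 8.0 buffer.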

[8] = test system: Zika virus NS2B-NS3 protease (linked); experiment: 384 well plate NINDS AMC confirmatory qHTS for Zika virus inhibitors (AID 1347163); settings: Recombinant NS2B-NS3 protease, Ac-VKTGKR-AMC fluorescence; further: potency means the concentration at half of the fitted maximal effect; nearly all actives have a fitted effect of over 50% in size
Outline: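 Fluorescence at 355/460 nm was read after 25 minutes of cleavage of 30 microM Ac-VKTGKR-AMC at room temperature, in the dark. Before substrate addition, compounds (up to 1 mM final) sat ~15 minutes with 5, 30 or 60 nM linked protease. Signals were normalized to no-enzyme and no-inhibitor wells.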

[9] = HepG2 cells viability qHTS for Zika virus inhibitors (AID 1347168); settings: Zika counter-screen; series mostly up to 45.9 µM
Outline: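 To flag cytotoxic protease inhibitors, viability is measured by ATP-dependent luminescence (CellTiter Glo) after cells attached overnight receive compound for 24 to 48 hours in DMEM with 4% FBS.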

[10] = Tertiary RLuc qRT-PCR qHTS assay for Zika virus inhibitors (AID 1347169); settings: infected Vero cells, reporter luminescence, 48-72 h; series mostly up to 45.9 µM; further: potency means the concentration at half of the fitted maximal effect; nearly all actives have a fitted effect of over 55% in size
Outline: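 Luminescence read-out: live-cell Renilla luciferase substrate applied to infected Vero cells, signal measured after 1-1.5 hrs. Cells had received compound before ZIKV-RLuc (Cambodian strain, MOI 1-2) infection and were incubated 48-72 hrs at 37 degrees C.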

[11] = target: N-terminal Xaa-Pro-Lys N-methyltransferase 1 (Homo sapiens) (UniProt Q9BV86); experiment: qHTS Assay for Inhibitors of N-terminal methyltransferase 1 (NTMT1): LOPAC validation of the NTMT1 SAHH-coupled ThioGlo3 Assay (AID 1347143); settings: recombinant NTMT1, SAHH-coupled ThioGlo3 fluorescence; series mostly up to 114 µM;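 further: SAH from peptide methylation measured as thiol fluorescence via SAHH coupling and ThioGlo3; nearly all actives have a fitted effect of over 70% in size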; further: potency means the concentration at half of the fitted maximal effect
Sequence of N-terminal Xaa-Pro-Lys N-methyltransferase 1 (Homo sapiens) (Q9BV86 whole entry, looked up): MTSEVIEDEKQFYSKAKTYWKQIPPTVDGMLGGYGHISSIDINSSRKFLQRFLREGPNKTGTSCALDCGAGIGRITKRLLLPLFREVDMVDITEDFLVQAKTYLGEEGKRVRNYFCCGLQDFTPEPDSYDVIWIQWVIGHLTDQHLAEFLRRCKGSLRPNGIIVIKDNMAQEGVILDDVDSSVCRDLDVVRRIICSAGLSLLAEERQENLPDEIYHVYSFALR
Outline: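 In this qHTS pilot against the LOPAC set, 125nM NTMT1 met compounds tested at multiple concentrations, and fluorescence was normalized to background.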

[12] = target: Lysine-specific demethylase 5B (Homo sapiens) (UniProt Q9UGL1); experiment: Optimization screen for KDM5B Histone Demethylases FDH coupled qHTS against the LOPAC library (AID 1347166); settings: KDM5B demethylation, FDH-coupled NADH fluorescence (FDH is formaldehyde dehydrogenase); series mostly up to 57.5 µM
Sequence of Lysine-specific demethylase 5B (Homo sapiens) (Q9UGL1 whole entry, looked up): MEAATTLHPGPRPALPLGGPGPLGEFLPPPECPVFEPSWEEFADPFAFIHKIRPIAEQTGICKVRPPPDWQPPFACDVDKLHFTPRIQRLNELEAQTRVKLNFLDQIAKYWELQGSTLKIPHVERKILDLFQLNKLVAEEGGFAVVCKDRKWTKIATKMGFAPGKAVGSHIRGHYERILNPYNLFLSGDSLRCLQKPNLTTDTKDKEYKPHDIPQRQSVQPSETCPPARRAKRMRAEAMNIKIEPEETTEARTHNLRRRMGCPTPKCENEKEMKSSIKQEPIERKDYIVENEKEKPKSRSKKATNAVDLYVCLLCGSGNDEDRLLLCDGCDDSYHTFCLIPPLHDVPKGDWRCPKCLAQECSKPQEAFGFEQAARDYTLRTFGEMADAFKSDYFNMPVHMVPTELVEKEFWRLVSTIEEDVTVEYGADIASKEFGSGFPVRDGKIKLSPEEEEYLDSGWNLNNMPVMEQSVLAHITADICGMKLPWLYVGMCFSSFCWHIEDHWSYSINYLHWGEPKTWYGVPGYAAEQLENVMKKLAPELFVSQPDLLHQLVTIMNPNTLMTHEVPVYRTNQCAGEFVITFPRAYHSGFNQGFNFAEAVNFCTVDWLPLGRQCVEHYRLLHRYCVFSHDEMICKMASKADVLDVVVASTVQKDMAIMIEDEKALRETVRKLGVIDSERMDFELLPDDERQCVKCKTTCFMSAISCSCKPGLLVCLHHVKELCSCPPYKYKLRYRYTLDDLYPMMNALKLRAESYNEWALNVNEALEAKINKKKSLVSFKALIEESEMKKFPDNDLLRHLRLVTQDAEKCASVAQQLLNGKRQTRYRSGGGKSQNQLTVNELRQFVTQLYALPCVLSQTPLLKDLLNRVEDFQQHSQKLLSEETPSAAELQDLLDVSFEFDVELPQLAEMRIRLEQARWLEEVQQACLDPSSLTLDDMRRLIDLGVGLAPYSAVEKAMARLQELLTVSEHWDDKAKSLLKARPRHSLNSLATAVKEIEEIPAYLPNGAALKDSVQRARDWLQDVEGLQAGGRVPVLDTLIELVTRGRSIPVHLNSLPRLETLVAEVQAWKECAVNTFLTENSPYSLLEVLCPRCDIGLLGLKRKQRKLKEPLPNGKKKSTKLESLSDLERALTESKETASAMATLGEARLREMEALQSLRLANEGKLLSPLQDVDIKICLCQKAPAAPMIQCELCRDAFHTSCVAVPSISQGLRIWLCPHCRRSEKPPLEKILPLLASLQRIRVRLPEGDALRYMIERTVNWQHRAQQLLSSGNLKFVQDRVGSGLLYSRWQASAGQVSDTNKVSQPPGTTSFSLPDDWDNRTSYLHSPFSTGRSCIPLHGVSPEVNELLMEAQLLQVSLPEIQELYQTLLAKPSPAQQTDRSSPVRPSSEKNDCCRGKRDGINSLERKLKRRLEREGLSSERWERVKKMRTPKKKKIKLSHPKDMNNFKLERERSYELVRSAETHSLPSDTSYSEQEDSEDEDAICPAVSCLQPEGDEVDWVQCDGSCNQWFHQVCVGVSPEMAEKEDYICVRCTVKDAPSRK
Outline: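 KDM5BDeltaAP (200nM final) in 50mM HEPES pH 7.5, 0.01% Tween-20 was preincubated with compound for 10 min at room temperature. A substrate mix of 12.5uM H3K4Me3, 25uM a-ketoglutarate, ascorbate, Fe2+, NAD+ and formaldehyde dehydrogenase was then added. NADH fluorescence (340/450 nm) was read initially and after 30 min.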

COc1ccc(-c2coc3cc(O)cc(O)c3c2=O)cc1
Potency [1]: inactive | Potency [2]: inactive | Potency [3]: inactive

COc1cc(N2CCC(N3CCN(C)CC3)CC2)ccc1Nc1ncc(Cl)c(Nc2ccccc2S(=O)(=O)C(C)C)n1
Potency [1]: 1.85 µM (active) | Potency [2]: 2.33 µM (active) | Potency [4]: 0.833 µM (active) | Potency [5]: inactive | Potency [6]: inactive

O=C1NC(=O)C(=Cc2ccc3c(c2)OC(F)(F)O3)S1
Potency [1]: inactive | Potency [2]: inactive | Potency [4]: inactive

O=c1[nH]cnc2c1ncn2[C@H]1CC[C@@H](CO)O1
Potency [1]: inactive | Potency [2]: inactive | Potency [4]: inactive | Potency [3]: inactive | Potency [5]: inactive | Potency [6]: inactive

C=C1C(=O)[C@@]23C(CC[C@@H]1[C@H]2O)[C@@]12CO[C@]3(O)[C@@H](O)[C@@H]1C(C)(C)CC[C@@H]2O (some centres not stated)
Potency [1]: 10.4 µM (active) | Potency [2]: 20.8 µM (active) | Potency [4]: 10.5 µM (active) | Potency [3]: inactive | Potency [5]: inactive | Potency [6]: inactive

CO[C@H]1C(=O)[C@]2(C)[C@@H](OC)C[C@H]3OC[C@@]3(OC(C)=O)[C@H]2[C@H](OC(=O)c2ccccc2)[C@]2(O)C[C@H](OC(=O)[C@H](O)[C@@H](NC(=O)OC(C)(C)C)c3ccccc3)C(C)=C1C2(C)C
Potency [1]: 0.0147 µM (active) | Potency [2]: 0.0165 µM (active) | Potency [3]: inactive

CC(C)(C(=O)NCC(F)(F)C(F)(F)F)C(=O)N[C@@H]1C(=O)Nc2ccccc2-c2ccccc21
Potency [1]: inactive | Potency [2]: inactive | Potency [3]: inactive

CC(=O)Nc1ccc([C@H](C)C(=O)Nc2ncc(C(C)C)s2)cc1
Potency [1]: 5.22 µM (active) | Potency [2]: 7.37 µM (active) | Potency [4]: 6.62 µM (active) | Potency [7]: inactive | Potency [5]: inactive | Potency [6]: inactive | Potency [8]: 112 µM (active) | outcome [9]: inactive | Potency [10]: 1.04 µM (active)

CO[C@H]1C=CC=C(C)C(=O)NC2=CC(=O)C(NCCN(C)C)=C(C[C@@H](C)C[C@H](OC)[C@@H](O)[C@@H](C)C=C(C)[C@@H]1OC(N)=O)C2=O
Potency [1]: inactive | Potency [2]: inactive

O=C(O)c1ccc(-c2c[nH]c3ncc(-c4ccccc4)cc23)cc1C1CCCC1
Potency [1]: inactive | Potency [2]: inactive | Potency [3]: inactive

CCc1ccc(OCc2ccccc2C(=O)Nc2ccc3nc(C)cc(N)c3c2)cc1
Potency [1]: 9.27 µM (active) | Potency [2]: 9.27 µM (active) | Potency [4]: 8.33 µM (active)

O=C(NCc1ccncc1)C12C[C@H]3C[C@@H](C1)CC(c1ccc(Cl)cc1)(C3)C2
Potency [1]: 16.5 µM (active) | Potency [2]: 13.1 µM (active) | Potency [4]: inactive | Potency [3]: inactive

O=C(O)CCC1CCC(c2cc(F)ccc2F)(S(=O)(=O)c2ccc(Cl)cc2)CC1 (configuration not stated)
Potency [1]: inactive | Potency [4]: inactive

N[C@@]1(C(=O)O)CS(=O)(=O)[C@H]2[C@H](C(=O)O)[C@H]21
Potency [1]: 1.31 µM (active) | Potency [2]: 0.928 µM (active) | Potency [4]: inactive | Potency [3]: inactive

O=c1cc(-c2ccc(O)cc2)oc2cc(O)cc(O)c12
Potency [1]: inactive | Potency [4]: inactive | Potency [11]: 89.1 µM (active) | Potency [3]: inactive | outcome [12]: inactive

CCCCCCCCCCCC1=C(O)C(=O)C=C(O)C1=O
Potency [1]: inactive

O=C(Nc1cccc(Br)c1)c1cccc(S(=O)(=O)N2CCCCCC2)c1
Potency [1]: inactive | Potency [2]: inactive | Potency [4]: inactive | Potency [3]: inactive | Potency [5]: inactive | Potency [6]: inactive

CC(=O)O[C@]1(C(C)=O)CC[C@@H]2[C@@H]3C[C@H](C)C4=CC(=O)CC[C@]4(C)[C@H]3CC[C@@]21C
Potency [1]: inactive | Potency [2]: inactive | Potency [4]: inactive | Potency [3]: inactive

CC[C@]1(O)C[C@@H]2CN(CCc3c([nH]c4ccccc34)[C@@](C(=O)OC)(c3cc4c(cc3OC)N(C=O)[C@@H]3C45CCN4CC=C[C@](CC)([C@H]45)[C@@H](OC(C)=O)[C@]3(O)C(=O)OC)C2)C1 (some centres not stated)
Potency [1]: inactive | Potency [2]: inactive | Potency [4]: inactive

Nc1ncnc2c1ncn2[C@@H]1O[C@@H](CO)[C@H](O)[C@H]1O
Potency [1]: inactive | Potency [2]: inactive | Potency [4]: inactive | Potency [3]: inactive

O=C1c2ccccc2-[n+]2ccc3c([nH]c4ccccc43)c21
Potency [1]: 0.928 µM (active) | Potency [2]: 1.65 µM (active) | Potency [4]: inactive | Potency [3]: inactive

CC(C)n1nc(-c2ccc3oc(N)nc3c2)c2c(N)ncnc21
Potency [1]: 0.233 µM (active) | Potency [2]: 3.69 µM (active) | Potency [4]: 0.59 µM (active) | Potency [5]: inactive | Potency [6]: inactive

CN(C)C1CCN(C(=O)c2ccc(NC(=O)Nc3nc(N4CCOCC4)nc(N4CCOCC4)n3)cc2)CC1
Potency [1]: 0.329 µM (active) | Potency [2]: 0.465 µM (active) | Potency [4]: 3.72 µM (active) | Potency [3]: inactive | Potency [5]: inactive | Potency [6]: inactive

CC(=O)Oc1cc2c(s1)CCN(C(C(=O)C1CC1)c1ccccc1F)C2 (configuration not stated)
Potency [1]: inactive | Potency [2]: inactive | Potency [4]: inactive | Potency [3]: inactive

CO[C@H]1C[C@@H]2CC[C@@H](C)[C@@](O)(O2)C(=O)C(=O)N2CCCC[C@@H]2C(=O)O[C@H]([C@H](C)C[C@@H]2CC[C@H](OCCO)[C@H](OC)C2)CC(=O)[C@H](C)C=C(C)[C@@H](O)[C@@H](OC)C(=O)[C@H](C)C[C@H](C)C=CC=CC=C1C
Potency [4]: inactive

CCN(CC)CCOC(=O)c1ccc(N)cc1
Potency [11]: inactive | Potency [7]: inactive | Potency [3]: inactive | outcome [12]: inactive

O=C1NC(=O)C(c2ccccc2)(c2ccccc2)N1
Potency [11]: inactive | Potency [7]: inactive | Potency [3]: inactive | outcome [12]: inactive
